Data from PubChem BioAssay (NCI).
About 79,000 compounds went through this panel and 15% of them were active in at least one assay; those are over-represented in the sample as a whole. Calls of active or inactive are those of the source. Rule as the data show it: active = growth inhibition above about 70%; inactive = the rest.

Assays:
[1] = NCI Yeast Anticancer Drug Screen. Data for the rad52 strain (AID 147);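 also: 0% = growth of vehicle-treated control cultures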; settings: S. cerevisiae rad52 mutant growth inhibition, stronger effect = higher value
Procedure, shortened: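 Genetically altered yeast (DNA damage repair defect) treated with compound; inhibition calculated relative to vehicle.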

[2] = NCI Yeast Anticancer Drug Screen. Data for the wt1 strain (AID 149);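 also: 0% = growth of vehicle-treated wt1 cultures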; settings: S. cerevisiae wt1 strain (SPY 50644) growth inhibition, stronger effect = higher value
Procedure, shortened: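 Each compound is tested on wt1 yeast and the loss of growth versus vehicle gives the inhibition value.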

[3] = NCI Yeast Anticancer Drug Screen. Data for the rad50EPP+ strain (AID 151);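 also: 0% = growth of vehicle-treated control cultures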; settings: S. cerevisiae rad50 mutant strain, stronger effect = higher value
Procedure, shortened: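 Strain rad50EPP+; compound exposure; % growth inhibition vs vehicle.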

[4] = NCI Yeast Anticancer Drug Screen. Data for the mgt1 strain (AID 153); settings: S. cerevisiae mgt1 mutant growth inhibition, stronger effect = higher value
Procedure, shortened: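 Read-out: yeast growth inhibition vs vehicle control. Strain mgt1, drawn from a panel altered in DNA damage repair or cell cycle control.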

[5] = NCI Yeast Anticancer Drug Screen. Data for the rad50 strain (AID 155);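 also: 0% = growth of vehicle-only cultures of the same strain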; settings: S. cerevisiae rad50 strain growth inhibition, stronger effect = higher value
Procedure, shortened: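 Vehicle-treated cultures provide the reference for the growth inhibition reported for compound-exposed, repair-deficient yeast.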

[6] = NCI Yeast Anticancer Drug Screen. Data for the mec2-1 strain (AID 157); settings: S. cerevisiae mec2-1 strain, stronger effect = higher value
Procedure, shortened: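 Cells of the genetically defined mec2-1 yeast strain are incubated with test compound. Inhibition of growth is calculated against vehicle-treated controls.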

[7] = NCI Yeast Anticancer Drug Screen. Data for the rad14 strain (AID 159);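 also: 0% = growth of vehicle-treated control cultures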; settings: S. cerevisiae rad14 strain growth inhibition, stronger effect = higher value
Procedure, shortened: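 Inhibition of growth is reported for a repair-deficient yeast mutant following compound treatment, calculated relative to cultures that received vehicle.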

[8] = NCI Yeast Anticancer Drug Screen. Data for the sgs1 mgt1 strain (AID 161);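 also: 0% = growth of cultures given vehicle only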; settings: S. cerevisiae sgs1 mgt1 strain, stronger effect = higher value
Procedure, shortened: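 Test agents were incubated with a DNA-repair-mutant yeast strain. Growth was then read and compared against vehicle-treated controls.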

[9] = NCI Yeast Anticancer Drug Screen. Data for the CLN2oe strain (AID 163);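 also: 0% = growth of vehicle-only control cultures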; settings: S. cerevisiae CLN2oe strain, stronger effect = higher value
Procedure, shortened: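 Strain altered in cell-cycle control, incubated with compound; growth compared to solvent-treated controls.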

[10] = NCI Yeast Anticancer Drug Screen. Data for the cln2 rad14 strain (AID 165);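 also: 0% = growth equal to vehicle treated cultures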; settings: S. cerevisiae cln2 rad14 strain, stronger effect = higher value
Procedure, shortened: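 The screen exposed genetically defined yeast (cln2 rad14) to test compounds and scored growth inhibition relative to vehicle-treated controls.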

[11] = NCI Yeast Anticancer Drug Screen. Data for the bub3 strain (AID 167); settings: S. cerevisiae bub3 mutant strain, stronger effect = higher value
Procedure, shortened: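 Mutant yeast screening strain plus compound; vehicle-treated cultures serve as the 0% inhibition reference.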

[12] = NCI Yeast Anticancer Drug Screen. Data for the wt2 strain (AID 169); settings: S. cerevisiae wt2 strain growth inhibition, stronger effect = higher value
Procedure, shortened: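 Steps: yeast strain treated with compound; growth recorded; inhibition calculated relative to cultures given vehicle alone.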

[13] = NCI Yeast Anticancer Drug Screen. Data for the mlh1 strain (AID 171);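 also: 0% = growth of vehicle-treated control cultures of the same strain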; settings: S. cerevisiae mlh1 strain growth inhibition, stronger effect = higher value
Procedure, shortened: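 Yeast screen: mutant strain plus compound, growth scored against vehicle control wells.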

[14] = NCI Yeast Anticancer Drug Screen. Data for the sgs1 strain (AID 173);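 also: 0% = growth of vehicle-only control cultures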; settings: S. cerevisiae sgs1 mutant, stronger effect = higher value
Procedure, shortened: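 Inhibition of yeast growth served as the measure. The mutant strain was treated with each compound, and growth was normalised to cultures receiving vehicle alone.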

[15] = NCI Yeast Anticancer Drug Screen. Data for the mlh1 rad18 strain (AID 175); settings: S. cerevisiae mlh1 rad18 strain growth inhibition, stronger effect = higher value
Procedure, shortened: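 Compound-treated yeast growth, normalised to vehicle controls. Strain bears defined DNA repair mutations.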

[16] = NCI Yeast Anticancer Drug Screen. Data for the rad18 strain (AID 177); settings: S. cerevisiae rad18 mutant growth inhibition, stronger effect = higher value
Procedure, shortened: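 Inhibition values reflect reduced yeast growth compared with vehicle-treated controls, using a strain engineered with a DNA damage repair defect.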

[17] = at 5.0 µM (retest, dose inferred, filed as 0.5)
[18] = at 50.0 µM (retest, dose inferred, filed as 5.0)

Measured: growth inhibition

CCCCS/C(=C(/C#N)C(N)=O)c1cc2c([nH]1)CCCC2
inactive: [1]; at 1.2 µM 24% | [1]; at 3.7 µM 26% | [1]; at 11.0 µM 33% | [1]; at 33.0 µM 40% | [2]; at 1.2 µM -9% | [2]; at 3.7 µM 0% | [2]; at 11.0 µM -8% | [2]; at 33.0 µM -12% | [2]; at 100.0 µM 56% | [3]; at 1.2 µM 11% | [3]; at 3.7 µM 13% | [3]; at 11.0 µM 11% | [3]; at 33.0 µM 22% | [3]; at 100.0 µM 31% | [4]; at 1.2 µM -7% | [4]; at 3.7 µM -21% | [4]; at 11.0 µM -21% | [4]; at 33.0 µM -14% | [4]; at 100.0 µM 49% | [5]; at 1.2 µM 25% | [5]; at 3.7 µM 23% | [5]; [17] 16% | [5]; at 11.0 µM 24% | [5]; at 33.0 µM 28% | [5]; [18] 30% | [5]; at 50.0 µM 41.2% | [5]; at 100.0 µM 48% | [6]; at 1.2 µM -8% | [6]; at 3.7 µM -22% | [6]; [17] -1% | [6]; at 11.0 µM -17% | [6]; at 33.0 µM -34% | [6]; [18] 13% | [6]; at 50.0 µM 62.4% | [6]; at 100.0 µM 52% | [7]; at 1.2 µM -11% | [7]; at 3.7 µM -9% | [7]; at 11.0 µM -13% | [7]; at 33.0 µM -16% | [7]; at 100.0 µM 62% | [8]; [17] 9% | [8]; [18] 31% | [8]; at 50.0 µM 60.5% | [9]; at 1.2 µM -21% | [9]; at 3.7 µM -19% | [9]; at 11.0 µM -18% | [9]; at 33.0 µM -32% | [9]; at 100.0 µM 56% | [10]; [17] 8% | [10]; [18] 24% | [10]; at 50.0 µM 54.2% | [11]; at 1.2 µM -37% | [11]; at 3.7 µM -36% | [11]; [17] 4% | [11]; at 11.0 µM -30% | [11]; at 33.0 µM -6% | [12]; at 1.2 µM -13% | [12]; at 3.7 µM -17% | [12]; at 11.0 µM -16% | [12]; at 33.0 µM 6% | [13]; at 1.2 µM -13% | [13]; at 3.7 µM -19% | [13]; at 11.0 µM -30% | [13]; at 33.0 µM -36% | [13]; at 100.0 µM 54% | [14]; at 1.2 µM 12% | [14]; at 3.7 µM 17% | [14]; at 11.0 µM 18% | [14]; at 33.0 µM 22% | [15]; [17] 13% | [15]; [18] 46% | [15]; at 50.0 µM -32.3% | [16]; at 1.2 µM 0% | [16]; at 3.7 µM -13% | [16]; at 11.0 µM -24% | [16]; at 33.0 µM -19% | [16]; at 100.0 µM 44%
active: [1]; at 100.0 µM 72% | [11]; [18] 71% | [11]; at 50.0 µM 83.5% | [11]; at 100.0 µM 81% | [12]; at 100.0 µM 98% | [14]; at 100.0 µM 72%
